# Gli-Sufu antag – blocks Gli-Sufu signaling in a luciferase reporter. Sufu-KO-LIGHT fibroblasts, Gli luciferase reporter luminescence. inhibition, % at 5 µM. hit rate 0.74% among 340,000. AID 588413;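 active = inhibition above about 55%, limit read from the data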;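 note: 0% = DMSO-treated cells and 100% = wells with medium but no cells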
# Mdm2 MdmX PPI – disrupts the human Mdm2-MdmX interaction. SaOS-2 split-luciferase Mdm2/MdmX complementation, luminescence. inhibition, % at 8 µM. hit rate 3% among 330,000. AID 485346. O15151+Q00987;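 active = inhibition of at least 50% at 8 µM in the primary screen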
# Target sequence (O15151 whole entry, looked up): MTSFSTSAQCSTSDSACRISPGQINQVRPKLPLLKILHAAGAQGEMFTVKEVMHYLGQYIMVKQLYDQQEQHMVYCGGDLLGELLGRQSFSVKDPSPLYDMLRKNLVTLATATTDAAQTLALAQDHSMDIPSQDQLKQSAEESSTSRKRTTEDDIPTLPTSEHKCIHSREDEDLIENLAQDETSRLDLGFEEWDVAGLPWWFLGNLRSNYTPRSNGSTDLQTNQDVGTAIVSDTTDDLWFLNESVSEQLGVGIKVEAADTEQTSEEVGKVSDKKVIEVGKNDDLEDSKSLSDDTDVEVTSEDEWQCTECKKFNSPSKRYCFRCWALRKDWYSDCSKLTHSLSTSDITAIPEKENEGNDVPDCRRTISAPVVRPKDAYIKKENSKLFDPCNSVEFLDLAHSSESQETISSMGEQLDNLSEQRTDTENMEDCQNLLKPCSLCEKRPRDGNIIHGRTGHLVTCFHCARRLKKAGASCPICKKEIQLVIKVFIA
# Target sequence (Q00987 whole entry, looked up): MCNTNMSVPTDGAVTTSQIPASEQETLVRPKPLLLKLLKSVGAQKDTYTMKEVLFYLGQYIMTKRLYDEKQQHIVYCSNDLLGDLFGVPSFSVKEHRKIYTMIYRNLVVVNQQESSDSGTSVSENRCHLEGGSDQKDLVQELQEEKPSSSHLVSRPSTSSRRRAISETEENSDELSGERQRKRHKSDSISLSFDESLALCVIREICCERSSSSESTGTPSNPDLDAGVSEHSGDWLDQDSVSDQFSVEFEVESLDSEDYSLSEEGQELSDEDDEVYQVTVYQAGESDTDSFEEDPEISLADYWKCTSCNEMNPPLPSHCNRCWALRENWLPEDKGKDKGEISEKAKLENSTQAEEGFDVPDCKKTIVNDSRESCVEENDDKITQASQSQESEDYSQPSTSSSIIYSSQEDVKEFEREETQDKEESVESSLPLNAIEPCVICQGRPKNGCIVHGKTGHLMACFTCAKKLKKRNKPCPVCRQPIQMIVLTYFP
# 697 NFkB inh – inhibitors of the PMA/ionomycin-induced NF-kB reporter in 697 B cells; 697 B-cell NF-kB luciferase reporter, 16 h; inhibition, % at 4 µM; hit rate 0.33% among 330,000; AID 435022; in the data active = inhibition above about 35%
# Shn3 3UTR inh – reduces Shn3 3'UTR luciferase signal in osteoblasts; Clone20 osteoblast Shn3 3'UTR firefly luciferase, 24 h; inhibition, % at 12.5 µM; hit rate 0.52% among 360,000; AID 588674;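 active = mean inhibition of at least 75% with every replicate also reaching 75%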;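 note: 0% = median of neutral control wells and 100% = pilot-screen positive control compound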
# Jurkat NFkB inh – inhibitors of the PMA/ionomycin-induced NF-kB reporter in Jurkat cells | PMA/ionomycin-induced NF-kB luciferase reporter, luminescence | inhibition, % at 4 µM | hit rate 0.53% among 330,000 | AID 435003; in the data active = inhibition above about 50%
# Mdm2 MdmX conf – human Mdm2/MdmX binding inhibition, confirmed. shares compounds with Mdm2 MdmX PPI. luminescent assay. inhibition, % at 8 µM. hit rate 55% among 10,000; in the data active = inhibition above about 40%
# Full FLuc ctr – inhibits full-length luciferase, flagging false Mdm2/MdmX hits; SaOS-2 full-length luciferase counterscreen, luminescence; hit rate 77% among 6,200; inhibition, % at 8 µM; shares compounds with Mdm2 MdmX PPI;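 active = mean inhibition at 8 µM reaching about 37%, which flags the compound as non-specific, limit read from the data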;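 note: p53-null SaOS-2 cells with luciferase driven by a doxycycline-inducible promoter; compound on cells about two nights before reading with doxycycline added after day one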
# Gli-Sufu confirm – Gli-SUFU antagonism confirmation, single concentration. shares compounds with Gli-Sufu antag. Sufu-KO-LIGHT cells, Gli luciferase reporter, luminescence. inhibition, % at 5 µM. hit rate 40% among 2,500. AID 602428;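 active = mean inhibition at 5 µM reaching about 45%, limit read from the data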;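 note: plate controls were DMSO-treated cells for no effect and wells lacking cells for full effect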
# Gli cytotox – cytotoxicity counter-screen for Gli-SUFU antagonists. cytotoxicity, % at 5 µM. shares compounds with Gli-Sufu antag. Sufu-KO-LIGHT cells cytotoxicity, ATP luminescence. hit rate 32% among 2,500;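 active = mean cytotoxicity at 5 µM above about 25%, limit read from the data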;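 note: cells exposed to compound overnight for roughly 16 to 18 hours; plate controls were DMSO wells with cells for no effect and medium without cells for full effect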
# Wnt3a cs – Wnt3a reporter inhibition counter-screen; shares compounds with Gli-Sufu antag; hit rate 20% among 2,500; Wnt-LIGHT cells, Wnt3a-driven luciferase reporter, luminescence; inhibition, % at 6.25 µM;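 active = mean inhibition above about 25%, limit read from the data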
# The depositor's hits bear a star; / = no result given. The list is not random: actives were taken first. Their share in the collection is about 3.8%.
SMILES,Gli-Sufu antag,Mdm2 MdmX PPI,697 NFkB inh,Shn3 3UTR inh,Jurkat NFkB inh,Mdm2 MdmX conf,Gli-Sufu confirm,Gli cytotox,Wnt3a cs,others
Cc1ccccc1C1C(C#N)=C2N=C(N)c3c(sc4c3CCCCC4)N2C2=C1C(=O)CC(C)(C)C2 (stereo not given),6.9,39.3,-15.8,0.9,2.2,/,/,/,/,
CCCn1c(SCC(=O)Nc2nc(-c3ccc(OC)cc3)cs2)nc2c1c(=O)n(C)c(=O)n2C,59.2*,68.4*,-23.5,38.5,14.6,13.2,50.8*,11.8,4.7,
CC(=O)Nc1ccc(S(=O)(=O)N(Cc2ccccc2)C(C)C)cc1,56.8*,-8.0,-22.1,45.5,1.9,/,56.5*,12.0,19.0,
Cc1cc(/C=N/n2cnnc2)c(C)n1-c1ccc(OCc2ccc(F)cc2)cc1,73.5*,65.1*,-93.1,77.3,6.7,34.7,73.8*,28.4*,22.4,Full FLuc ctr=78.1*
CCCCNC(=O)c1sc(=S)n2c1[nH]c(=O)c1ccccc12,-0.3,24.4,-145.2,-7.8,-143.2,/,/,/,/,
CCC(/C=C1\Sc2ccc(OC)cc2N1CC)=C\c1sc2ccc(OC)cc2[n+]1CCCS(=O)(=O)[O-],70.3*,53.9*,18.2,74.9,-6.0,24.9,81.7*,40.3*,4.8,
Cc1c(C(=O)Nc2ccc(-c3nnc4n3CCCCC4)cc2)oc2ccc(Br)cc12,51.7,37.8,-41.2,16.0,-6.9,/,31.9,12.8,-96.7,
CCCCC(=O)NC(c1ccc(OC)c(OC)c1)c1c(O)ccc2ccccc12 (stereo not given),4.6,-6.9,-6.4,-50.6,-1.5,/,/,/,/,
O[C@@H]1CN(Cc2ccc(-n3cccn3)cc2)CC[C@H]1N1CCN(c2ccccc2F)CC1,58.9*,13.7,-33.8,84.8,27.7,/,46.1*,27.4*,-15.0,
Cc1ccccc1N=Cc1cccc(O)c1O,4.9,-23.9,-16.6,-26.1,-5.0,/,/,/,/,
CN(c1ccccc1C(N)=O)S(=O)(=O)c1ccccc1,51.7,-25.4,-12.6,1.8,0.6,/,12.5,8.6,19.1,
Cc1cc(/C=c2\sc3nc4ccccc4n3c2=O)c(C)n1-c1ccc(C(=O)O)cc1,-17.5,/,/,-35.1,/,/,/,/,/,
N#Cc1c(C(F)(F)F)cc(-c2ccccc2)nc1SCC(=O)Nc1sc2c(c1C#N)CCC2,68.2*,71.7*,-11.4,0.2,8.2,64.0*,76.3*,9.9,54.1*,Full FLuc ctr=55.4*
COc1cc(Nc2c3ccccc3nc3ccccc23)cc(OC)c1OC,61.3*,86.1*,-13.2,55.0,35.6,54.8*,30.9,16.0,-42.8,Full FLuc ctr=62.1*
O=c1[nH]c(/C=C/c2cccc3ccccc23)nc2ccccc12,-38.3,44.1,11.7,-37.6,-22.2,/,/,/,/,
COc1ccc(NC(=O)c2cccc(S(=O)(=O)NCc3ccccc3)c2)cc1S(N)(=O)=O,-1.0,10.4,5.5,-5.5,19.1,/,/,/,/,
COc1ccc(-n2nc3c(N4CCC(C(=O)NC5CCCCC5)CC4)nnc(C)c3c2C)cc1,90.8*,97.4*,6.4,-4.2,19.3,22.1,23.9,16.8,-91.9,Full FLuc ctr=75.6*
COc1ccc(Cc2nnc(N/N=C/c3ccc(O)cc3)[nH]c2=O)cc1OC,82.0*,65.8*,-53.1,88.2*,14.8,70.2*,84.8*,28.7*,73.3*,Full FLuc ctr=24.8
C=CCCN(C(CC(C)C)C(=O)OC)S(=O)(=O)c1ccccc1Br (stereo not given),7.5,8.7,8.6,18.2,14.2,/,/,/,/,
CC(C)(C)c1ccc(C(=O)NCCOc2ccccc2F)cc1,55.1*,62.4*,-150.8,23.6,-64.9,73.1*,74.2*,18.0,88.9*,Full FLuc ctr=148.4*
Nc1ccc(C(=O)N/N=C\c2cc(N=Nc3cccc4ccccc34)ccc2O)cc1,66.6*,57.1*,-56.8,89.1*,7.1,67.2*,65.5*,40.5*,58.7*,Full FLuc ctr=36.2*
O=C1N(c2ccccc2C(F)(F)F)O[C@@]1(c1ccccc1)C1CCCC1,-18.6,76.6*,11.8,-10.5,12.0,50.9*,/,/,/,Full FLuc ctr=56.2*
Cc1ccc(CCC(=O)NCc2ccccc2)o1,8.0,-2.5,3.1,-19.0,-5.6,/,/,/,/,
COc1ccc(-n2cccc2/C=C2/NC(=O)N(c3cccc(Cl)c3)C2=O)cc1,-6.8,18.7,-86.5,-11.9,-83.0,/,/,/,/,
C[C@H](CO)N1C[C@H](C)[C@@H](CN(C)S(=O)(=O)c2cn(C)cn2)Oc2c(NC(=O)Nc3ccc4c(c3)OCO4)cccc2C1=O,-8.8,-14.5,-5.7,-16.9,3.5,/,/,/,/,
SMILES,Gli-Sufu antag,Mdm2 MdmX PPI,697 NFkB inh,Shn3 3UTR inh,Jurkat NFkB inh,Mdm2 MdmX conf,Gli-Sufu confirm,Gli cytotox,Wnt3a cs,others
Cc1cc(-c2ccc(C)c(S(=O)(=O)NCC3CCN(Cc4ccccc4F)CC3)c2)on1,15.6,23.7,-17.3,0.1,7.8,/,/,/,/,
CCNC(=O)c1ccc(NC(=O)CC2SC(N3CCCC3)=NC2=O)cc1 (stereo not given),-4.4,-13.5,-41.2,3.6,-2.0,/,/,/,/,
O=C(N/N=C/c1ccccc1O)c1cccc(C(F)(F)F)c1,66.1*,69.0*,-1.0,92.8*,41.6,73.0*,61.8*,35.7*,57.8*,Full FLuc ctr=35.8
COc1ccc(C2=Nn3c(nnc3-c3ccccc3OC)SC2)cc1OCC1CC1,64.9*,73.6*,-75.3,15.8,-2.4,65.6*,59.5*,64.7*,-104.8,Full FLuc ctr=85.7*
O=C(COC(=O)Cc1n[nH]c(=O)c2ccccc12)Nc1ccc(Cl)cc1F,1.9,22.1,24.7,/,-6.5,/,/,/,/,
Nc1c(C(=O)Nc2nc3ccccc3s2)sc2nc(-c3cccs3)ccc12,-13.0,86.8*,-1.2,82.0,-17.5,-45.5,/,/,/,
Cc1cccc(CSC(Nc2ccc(F)cc2)=C(C#N)C#N)c1,55.7*,94.2*,-7.9,53.8,7.8,88.8*,61.8*,23.9,52.4*,Full FLuc ctr=50.0*
CCc1cccc(OCC(=O)Nc2ccc(C)c(S(=O)(=O)N3CCCCCC3)c2)c1,23.0,27.3,-27.8,65.9,4.4,/,/,/,/,
Cc1nc2c(-c3ccc(Cl)cc3)cnn2c(N)c1-c1ccc(F)cc1,62.7*,87.6*,-247.8,-39.5,-51.0,84.6*,81.3*,18.4,84.3*,Full FLuc ctr=105.0*
CN(C(=O)COC(=O)c1ccccc1SCC(=O)N1CCCC1)C1CCS(=O)(=O)C1 (stereo not given),-9.5,10.8,-22.1,18.5,19.8,/,/,/,/,
C[n+]1c2n(c3ccccc31)N=C(c1ccc(-c3ccccc3)cc1)CS2,86.8*,80.3*,12.3,72.3,43.4,61.3*,89.0*,31.9*,11.6,Full FLuc ctr=25.5
COc1ccccc1CC(=O)NC1CCCCCC1,52.7,-4.2,8.7,-68.8,-0.7,/,19.9,23.6,-2.7,
